# Inconclusive results are not listed. Activity calls are given as the source filed them. Calls follow the shape of the full dose curve; tested in HEK293 reporter line.
# Experiment: qHTS for Inhibitors of the Functional Ribonucleoprotein Complex (vRNP) of Lymphocytic Choriomeningitis Arenaviruses (LCMV): Viability assay - alamar blue signal for LCMV Primary Screen (AID 1347085); also: nearly all actives have a fitted effect of over 80% in size
# Conditions: alamar blue viability counter-screen, LCMV vRNP screen cells; series mostly up to 57.5 µM
# Potency is read from the fitted curve at half-maximal effect.
row,Structure (SMILES),Potency
1,CN(C)CCCNC(=O)c1ccc(-c2cc(O)c3ncccc3c2)cc1,19.3 µM (active)
2,C[C@@]12O[C@@H](C[C@]1(O)CO)n1c3ccccc3c3c4c(c5c6ccccc6n2c5c31)CNC4=O,21.7 µM (active)
3,CCn1c(-c2nonc2N)nc2c(C#CC(C)(C)O)ncc(OC[C@H]3CCCNC3)c21,0.153 µM (active)
4,CC(C)(C)OC(=O)Nc1ccc(-c2cc(C(=O)NCCCCCCC(=O)NO)no2)cc1,19.3 µM (active)
5,CC(C)[C@H](C(=O)Nc1ccc(C(=O)NO)cc1)c1ccccc1,6.85 µM (active)
6,Cc1cccc(C=NNc2cc(N3CCOCC3)nc(OCCc3ccccn3)n2)c1,1.37 µM (active)
7,COc1cc(=C2C=c3ccccc3=N2)[nH]c1=Cc1[nH]c(C)cc1C,21.7 µM (active)
8,C[C@]1(CO)CN(c2cc(C(=O)Nc3ccc4c(c3)-c3c(c(C(N)=O)nn3-c3ccc(F)cc3)CC4)c(Cl)cn2)C[C@@]1(C)CO,1.37 µM (active)
9,NC(=O)c1ccc(N(C(N)=O)c2c(F)cccc2F)nc1-c1ccc(F)cc1F,17.2 µM (active)
10,CC(C)(C)c1cnc(CSc2cnc(NC(=O)C3CCNCC3)s2)o1,0.968 µM (active)
11,Cc1cc(Nc2cc(N3CCN(C)CC3)nc(C=Cc3ccccc3)n2)n[nH]1,31.4 µM (active)

# Source: PubChem BioAssay (NCATS)
